MCL1-BIM inh = MCL1-BIM-BH3 interaction inhibition (human) | Q07820 | GST-MCL1 / FITC-Bim-BH3 fluorescence polarization | inhibition, % at 10.9 µM | 320,000 compounds, 0.68% hits;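 active means inhibition above the mean inhibition of all tested compounds plus 3 SD, set per campaign, cut at about 40% in these data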;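 further: 0% = DMSO wells and 100% = unlabeled Bim-BH3 peptide control; higher means more loss of mP so more displacement of Bim peptide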
Target sequence (Q07820 whole entry, looked up): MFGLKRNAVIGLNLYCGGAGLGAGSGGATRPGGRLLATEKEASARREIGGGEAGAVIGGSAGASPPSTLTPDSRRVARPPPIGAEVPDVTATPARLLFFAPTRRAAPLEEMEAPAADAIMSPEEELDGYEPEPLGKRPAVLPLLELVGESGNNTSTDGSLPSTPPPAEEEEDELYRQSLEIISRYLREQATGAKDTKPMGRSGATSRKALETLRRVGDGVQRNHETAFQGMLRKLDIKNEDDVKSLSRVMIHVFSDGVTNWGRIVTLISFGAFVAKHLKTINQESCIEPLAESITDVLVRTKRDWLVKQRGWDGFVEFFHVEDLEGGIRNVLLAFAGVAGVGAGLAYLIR
EBV gp42 block = inhibitors of Epstein-Barr virus glycoprotein 42; Q1HVG2; Fluorescence polarization binding assay, mP read-out; inhibition, % (tested at 21.74 µM); 220,000 compounds, 0.42% hits; AID 1085; in the data active means inhibition above about 50%
Target sequence (Q1HVG2 whole entry, looked up): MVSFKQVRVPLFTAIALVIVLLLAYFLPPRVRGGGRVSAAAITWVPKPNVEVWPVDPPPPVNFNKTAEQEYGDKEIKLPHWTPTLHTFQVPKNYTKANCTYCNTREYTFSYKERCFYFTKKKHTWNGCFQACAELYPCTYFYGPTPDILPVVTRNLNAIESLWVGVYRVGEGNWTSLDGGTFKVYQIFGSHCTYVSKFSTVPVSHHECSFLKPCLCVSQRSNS
GLD-1 TGE inh = GLD-1-TGE RNA interaction inhibition (C. elegans) | Q17339 | purified GLD-1 + fluorescein TGE RNA, fluorescence polarization | inhibition, % at 5.96 µM | AID 2280 | 320,000 compounds, 0.44% hits;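 active means percent inhibition above a per-plate cutoff, the plate mean of test compounds plus 3 SD, cut at about 30% in these data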;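 further: 0% = DMSO wells with GLD-1 and probe and 100% = wells lacking GLD-1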
MEX-5 binding = C. elegans MEX-5 TCR-2 RNA binding activity | 300,000 compounds, 0.38% hits | activity score (negative = inhibition of binding), % at 10 µM | MEX-5/FITC-TCR2 RNA binding, fluorescence polarization; hits give low values | Q9XUB2;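 active means inhibition past about -25% in most replicates, and total fluorescence under double the plate's negative control median, limit read from the data; inconclusive means replicates evenly split on the limit, or fluorescence at least double controls; inactive means too little inhibition in most replicates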;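 further: 0% = DMSO and -100% = 5 µM competing unlabeled TCR2 RNA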
BCLXL inh = inhibitors of human Bcl-xL; Q07817; GST-Bcl-xL / FITC-Bim BH3 peptide fluorescence polarization; 320,000 compounds, 0.7% hits; AID 2129; inhibition, % at 10.9 µM;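 active means inhibition above the mean of all tested compounds plus 3 SD, cutoff set per campaign, cut at about 30% in these data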;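 further: 0% = DMSO wells and 100% = unlabeled Bim-BH3 peptide competitor; inhibitors lower millipolarization by displacing the labeled peptide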
Numbers without * were called inactive; ? = inconclusive; · = no result shown; + = active, no number. An excerpt weighted towards active compounds, which were near 1.3% of everything screened.

SMILES	MCL1-BIM inh	EBV gp42 block	GLD-1 TGE inh	MEX-5 binding	BCLXL inh
COc1ccc(N=Cc2cc3c(cc2O)OC(N)=C(C#N)C3c2ccccc2)cc1 (stereo unspecified)	-90	-75	-32	?	-42
c1ccc(CN2CCN(C3=Nc4cccc5cccc3c45)CC2)cc1	·	13	·	-7	·
O=C1N=c2ccccc2=C1c1sc(Nc2ccc(O)cc2)nc1O	·	63*	·	·	·
COC(=O)C1C(O)CCC2CN3CCc4c([nH]c5ccccc45)C3CC21 (stereo unspecified)	42*	16	16	-15	37*
COc1ccc(/C=C2\SC(c3ccc(C)cc3)=NC2=O)cc1OC	-105	53*	-58	?	-52
COc1ccc(OCc2cc(C(=O)NCc3cccc(C)n3)no2)c(Cl)c1	-4	·	6	1	1
CCN1C(=Nc2ccc(Cl)cc2)SC/C1=C\C(=O)OC	9	-13	4	0	5
Cc1ccc(C2=N/C(=C\c3c(C)nn(-c4ccccc4)c3N3CCCC3)C(=O)O2)cc1	1	93*	-2	-9	-4
CC(CN1CCC(n2nccc2NC(=O)c2ccccc2Cl)CC1)c1ccccc1 (stereo unspecified)	33	·	6	-18	33*
COc1ccc(-c2[nH]ncc2CNC(C)c2cn(C)nc2C)c(F)c1 (stereo unspecified)	13	-15	8	3	68*
O=C(O)CCC(=O)NNc1nc(-c2ccccc2)c2cc(Cl)ccc2n1	2	·	-1	-44*	4
Cc1ccc(S(=O)(=O)NC(C(=O)Oc2ccc3c(C(F)(F)F)cc(=O)oc3c2)c2ccccc2)cc1 (stereo unspecified)	42*	19	47*	-8	45*
C=CCn1c(=O)/c(=C/c2ccc(C)o2)s/c1=C(/C#N)C(=O)c1ccccc1	-50	16	-51	-27*	-40
O=C(CN1C(=O)NC2(CCCCC2)C1=O)Oc1ccc2ccc(=O)oc2c1	-1	·	-3	·	6
CCN(CC)c1ccc(/C=c2\sc3nnc(-c4ccccc4Cl)n3c2=O)cc1	-176	193*	-74	?	-117
CN(C)c1ccc(C(=O)/C=C/c2ccc(Br)cc2)cc1	3	-36	-7	3	0
CCN1/C(=C2\SC(=S)N(Cc3ccccc3)C2=O)Sc2ccccc21	4	53*	-2	-26*	3
Cc1ccc(C(=O)CSc2nc3c([nH]2)c(=O)n(C)c(=O)n3C)cc1	18	3	3	-30*	10
Nc1c(N2CCCC2)cc(Cl)c2nonc12	34	11	5	-1	50*
CCOc1ccc(Cc2c(C)[nH]c3ccc(C(=O)O)cc3c2=S)cc1	31	·	21	-5	31*
O=C1C2CC=C(Cl)CC2C(=O)N1CCN1CCOCC1 (stereo unspecified)	-1	1	5	-1	-1
CCc1ccc(/C=C2\Oc3c(ccc(O)c3CN3CCN(CCO)CC3)C2=O)cc1	49*	-5	8	-30*	51*
COc1cc(NC(=O)Cn2ncc3c2-c2ccccc2OC3)cc(OC)c1OC	33	7	7	2	172*
Cn1cccc1CC(=O)N/N=C\c1c2ccccc2cc2ccccc12	51*	-4	18	-4	33*
CC(NS(=O)(=O)OCC(Cl)(Cl)Cl)c1ccc(C(C)(C)C)cc1 (stereo unspecified)	0	·	14	-1	3
SMILES	MCL1-BIM inh	EBV gp42 block	GLD-1 TGE inh	MEX-5 binding	BCLXL inh
COc1ccc(O)c(/C=C2/SC(=S)N(Cc3ccccc3)C2=O)c1	-68	·	-21	0	-38
COc1ccc(-c2sc(NC(=O)c3ccc(C)cc3)nc2-c2ccc([N+](=O)[O-])cc2)cc1	-18	-41	-12	3	-10
O=C(NCc1ccccn1)c1ccc(OC2CCN(Cc3ccc(Cl)s3)CC2)cc1	2	·	-6	·	-2
COc1ccc(NC(=O)c2cc3ccccc3o2)cn1	7	·	0	4	3
CCN(CC)CCCNc1cc(C(F)(F)F)c(C#N)c2nc3ccccc3n12	42*	·	20	-9	38*
Cc1ccccc1-c1nc(CS(=O)(=O)CC(=O)NCCCN2CCN(C)CC2)c(C)o1	13	·	6	-2	2
CC1CCCC(C)N1C(=O)CSc1nnnn1-c1cccc2c1CCCC2 (stereo unspecified)	-1	-10	55*	-4	1
CC1(C)Cc2c(sc3[nH]c(=S)n(Cc4ccco4)c(=O)c23)CO1	-6	7	3	2	1
CSc1nnc(N2C(=O)C(O)=C(C(=O)c3ccco3)C2c2cccc(Cl)c2)s1 (stereo unspecified)	33	·	37*	-26*	39*
COC(=O)CCC(=O)OC1(C)C(=O)C=C2C=C(C3CC3)N(Cc3ccc4c(c3)OCO4)C=C2C1=O (stereo unspecified)	9	-1	17	-6	12
O=C(O)CSc1nc2sc3c(c2c(=O)n1Cc1ccccc1)CCCCC3	6	·	2	-2	7
CCOC(=O)CNc1c(-c2ccc(F)cc2)nc2cnccn12	24	·	15	-12	33*
COc1ccc2c(c1OC)C(=O)N1C2SC[C@H]1C(=O)NC1CCCC1 (stereo partly specified)	-5	·	-1	4	1
COC(=O)CN1C(=O)N(c2ccccc2)C(N(O)C(=O)Nc2ccccc2)C1(C)C (stereo unspecified)	6	139*	1	-1	2
Cc1sc(NC(=O)c2sc3nc4c(C)cccc4cc3c2N)c(C#N)c1C	-20	9	-14	-1	7
CCOC(=O)C1=C(C)NC(=O)/C1=C\N(C)C	31	-10	21	-3	38*
COc1ccccc1NS(=O)(=O)c1cccc(NS(=O)(=O)c2ccc(Cl)c(C(=O)O)c2)c1	·	·	8	·	·
CCN(CC)c1ccc2cc(C#N)c(=O)oc2c1	-25	29	-39	-57*	-12
O=C(NC1=C(Nc2ccc(Cl)cc2)C(=O)c2ccccc2C1=O)c1ccccc1	16	-12	-1	-1	9
O=c1cc(-c2ccc(O)c(O)c2)oc2cc(O)cc(O)c12	38	8	5	-33*	13
C=CCc1cccc(C=Nc2cc(Br)ccc2O)c1O	7	101*	3	1	8
CC(=O)c1cc(NC(=O)c2ccc(Cl)cc2)c(=O)oc1/C=C/N(C)C	-103	-87	-151	-26*	-69
N#C/C(=C/c1ccc(-c2cc(C(=O)O)cc(C(=O)O)c2)o1)c1nc2ccccc2s1	-33	-115	-50	16	-18
CCc1ccc(NC(=O)CC2C(=O)N(c3ccc(C)cc3)C(=O)N2C2CC2)cc1 (stereo unspecified)	-3	3	3	1	2
Cc1c(Br)c(=O)oc2c(Br)c(O)ccc12	3	-2	4	1	7

From PubChem
